Experimental findings from PubChem BioAssay AID687001 (Broad Institute, 2013) are described below.

The structures appear in SMILES notation. Potency and affinity values are given separately. Values without a mark were called inactive.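 Rule for the calls: active = signal-lowering compounds whose fitted half-maximal concentration is at or below twice the top tested dose in every run; inconclusive = runs disagree, flat 30 to 70% inhibition, or poor curve fit; inactive = the rest.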

The experiment deals with Protein S100-A4 (Homo sapiens) (UniProt P26447). The experiment can be described thus: S100A4-myosin IIA binding inhibitor potency, dose response, biochemical, fluorescence polarization, cherry-picked hits (AID 687001).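 Note: 0% = DMSO neutral control wells and -100% = TFP positive control wells.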 The following applies: FP, S100A4/TAMRA-myosin IIA peptide binding; series mostly up to 11 µM; activity change, negative = inhibition: at the top concentration.
Protein S100-A4 (Homo sapiens), sequence (P26447 whole entry, looked up): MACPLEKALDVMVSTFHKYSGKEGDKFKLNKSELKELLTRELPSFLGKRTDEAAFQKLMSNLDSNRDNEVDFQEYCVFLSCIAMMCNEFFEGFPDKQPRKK
`O=C1CNC[C@H]2[C@@H](c3ccc(C#CC4CCCC4)cc3)[C@@H](CO)N12`: the “activity change, negative = inhibition” value was 23.8%.

As to `CCC(=O)N1C[C@@H]2[C@H](c3ccccc31)[C@@H](CO)N2C(=O)CC`, the “activity change, negative = inhibition” value is 0.177%.

`COc1ccc(S(=O)(=O)N2CCCCC2)cc1NC(=O)CCOc1cc(C)ccc1C`: the “activity change, negative = inhibition” value was -3.14%.

`COCC(=O)N(C)C[C@H]1Oc2cc(C#CCN(C)C)ccc2S(=O)(=O)N([C@@H](C)CO)C[C@H]1C`: the “activity change, negative = inhibition” value was 2.11%.

`Cc1ccc(S(C)(=O)=O)cc1C(=O)OCC(=O)N(Cc1ccccc1)Cc1ccccc1`: the “activity change, negative = inhibition” value is -0.758%.

On to `Cc1ccc(S(=O)(=O)n2cccc2C)cc1`, for which the “activity change, negative = inhibition” value is 0.742%.

Turning to `COc1ccc(S(=O)(=O)N(C)C[C@H]2Oc3ncc(-c4ccncc4)cc3C(=O)N([C@@H](C)CO)C[C@H]2C)cc1`, the “activity change, negative = inhibition” value was -1.69%.

Take `CCOC(=O)N1CCN(C(=O)COc2ccc3oc4c(c3c2)CCCC4)CC1`: the “activity change, negative = inhibition” value was 0.733%.

For the compound `COc1cc2c3nnc(-c4ccc(F)cc4)c-3cn(Cc3ccc(C)cc3)c2cc1OC`, the “activity change, negative = inhibition” value is -30.6%.

For `CCCNC(=O)Nc1ccc2c(c1)C(=O)N(C)C[C@@H](OC)[C@@H](C)CN[C@@H](C)CO2`, the “activity change, negative = inhibition” value was -0.641%.

Consider `C[C@@H](NC(=O)C[C@@H]1CC[C@H](NC(=O)C2CCC2)[C@H](CO)O1)c1ccccc1`, for which the “activity change, negative = inhibition” value is 0.215%.

Regarding `CCOC(=O)[C@]12CCCC=C1N(Cc1ccccc1)C(=O)[C@H](CC(=O)NCCCN1CCCC1=O)C2`, the “activity change, negative = inhibition” value was 0.767%.

In the case of `S=c1[nH]c(-c2ccccc2)cn1-c1ccccc1`, the “activity change, negative = inhibition” value is -5.04%.

For `O=C(NNC(=O)c1ccccc1F)c1cccc(-n2cccc2)c1`, the “activity change, negative = inhibition” value is 5.6%.

On to `O=C(Nc1nnc(S(=O)(=O)N2CCN(c3ccc(F)cc3)CC2)s1)c1ccccc1`, for which the “activity change, negative = inhibition” value is 2.56%.

Consider `CC(C)CN1CCC(=O)N([C@H](COc2ccccc2)c2ccccc2)CC1`, for which the “activity change, negative = inhibition” value is 1.29%.

As to `C[C@@H]1CN([C@H](C)CO)C(=O)CCCn2nncc2CO[C@@H]1CN(C)S(=O)(=O)c1ccc2ccccc2c1`, the “activity change, negative = inhibition” value was -2.22%.

Regarding `Cc1cc2c(cc1S(=O)(=O)N1CCN(c3cccc(C)c3C)CC1)OCCN2C`, the “activity change, negative = inhibition” value is -3.16%.

On to `O=C(NCCCN1CCC(Cc2ccccc2)CC1)C1CCC(=O)N1C1CCCC1` (centres undefined), for which the “activity change, negative = inhibition” value is 56.5%.

As for `CSc1cccc(NS(=O)(=O)c2ccc(-c3coc(C)n3)cc2)c1`, the “activity change, negative = inhibition” value was 1.05%.

On to `O=C(C[C@@H]1C[C@H]2c3cc(NC(=O)NC4CCCC4)ccc3O[C@H]2[C@H](CO)O1)NCCc1ccccc1`, for which the “activity change, negative = inhibition” value was 8.92%.

As for `CCCNC(=O)Nc1ccc2c(c1)OC[C@H](C)N(C(=O)C1CC1)C[C@H](C)[C@@H](OC)CN(C)C2=O`, the “activity change, negative = inhibition” value was -1.54%.

On to `COC(=O)C[C@H]1CC[C@@H](NC(=O)Nc2cccc(OC)c2)[C@@H](CO)O1`, for which the “activity change, negative = inhibition” value was -1.56%.

Consider `O=S(=O)(CCS(=O)(=O)c1ccccc1)c1ccccc1`, for which the “activity change, negative = inhibition” value was -3.72%.

`COC(=O)c1ccc(Oc2nc(SC)nc(N(C)C)n2)cc1`: the “activity change, negative = inhibition” value is -29.3%.

On to `C[C@@H]1CN([C@@H](C)CO)C(=O)c2cccc(NC(=O)C3CC3)c2O[C@@H]1CN(C)S(C)(=O)=O`, for which the “activity change, negative = inhibition” value is 0.87%.

With `CN(CC1CCCN(CCc2ccc(Cl)cc2)C1)C(=O)CC(F)(F)F` (centres undefined), the “activity change, negative = inhibition” value was -1.92%.

Take `Cc1ccc(OC(=O)N(C)C[C@@H]2OCc3cn(nn3)CCCC(=O)N([C@H](C)CO)C[C@H]2C)cc1`: the “activity change, negative = inhibition” value is -2.38%.

On to `Cc1ccc(S(=O)(=O)NCCC(=O)NCC(=O)Nc2c(C)cccc2C)cc1C`, for which the “activity change, negative = inhibition” value was -0.925%.

As for `COc1ccc(N2CCN(C(=O)[C@H](C)N3C(=O)C4CC=CCC4C3=O)CC2)cc1` (some centres undefined), the “activity change, negative = inhibition” value is 0.726%.

On to `COCCCN1CC(=O)N2C(c3ccccc3)c3[nH]c4ccccc4c3C[C@H]2C1=O` (some centres undefined), for which the “activity change, negative = inhibition” value was -3.16%.

Consider `COc1ccc(S(=O)(=O)Nc2ccc3c(c2)CC(=O)N([C@H](C)CO)C[C@H](C)[C@@H](CN(C)CC2CC2)O3)cc1`, for which the “activity change, negative = inhibition” value is 8.47%.

Turning to `COc1ccc(CN(C)C[C@H]2Oc3c(NC(=O)Nc4ccccc4)cccc3C(=O)N([C@@H](C)CO)C[C@@H]2C)cc1`, the “activity change, negative = inhibition” value is -1.55%.

With `CCCN1C[C@H](C)[C@H](OC)CN(C)C(=O)c2cc(NC(=O)NC3CCCCC3)ccc2OC[C@@H]1C`, the “activity change, negative = inhibition” value was 0.083%.

Take `COc1cccc(CC(NC(C)=O)C(=O)NC2CCN(S(=O)(=O)c3ccc(NC(C)=O)cc3)CC2)c1OC` (centres undefined): the “activity change, negative = inhibition” value was -4.43%.

As for `CN1CCCCN2[C@@H](CO)[C@@H](c3ccc(C#CC4(O)CCCC4)cc3)[C@@H]2C1`, the “activity change, negative = inhibition” value was 16.3%.

For the compound `C[C@@H]1CN([C@@H](C)CO)S(=O)(=O)c2ccc(-c3cccc(C#N)c3)cc2O[C@@H]1CN(C)C(=O)c1ccc(F)cc1`, the “activity change, negative = inhibition” value was -0.639%.

For the compound `Cc1cccc(S(=O)(=O)N2C[C@@H]3[C@H](c4ccccc42)[C@H](CO)N3CC2CCOCC2)c1`, the “activity change, negative = inhibition” value is -4.19%.

As for `CC(=O)N1CC(C)Oc2ccc(S(=O)(=O)NC(CC(=O)O)c3cc(C)ccc3C)cc21` (centres undefined), the “activity change, negative = inhibition” value was 0.235%.
